For assay [1], the target named is Bile acid receptor (Homo sapiens) (UniProt Q96RI1). The experiment in a line: qHTS assay for small molecule antagonists of farnesoid X receptor signaling (AID 588526; calls by dose curve). An outline of the steps:
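Antagonist mode: titrated compounds tested against chenodeoxycholic acid stimulation (normalized to 50 uM CDCA and DMSO) in GeneBLAzer HEK293T cells for 16 h. Beta-lactamase read by CCF4 fluorescence; IC50 from Hill fits.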
In general terms: In qHTS, concentration-response curves come from the screen itself.

Assay [2] in a line: qHTS assay to identify small molecules that stimulate interleukin-8 (IL-8) secretion (AID 651758; active = well fitted activation curve with a large enough effect in the signal ratio; the % refers to the signal ratio; note: potency is the fitted concentration of half-maximal effect). The essentials:
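Compounds are added to THP-1 cells (2000 per well) and left 16 hrs at 37 C. A labeled anti-IL-8 antibody pair is then added, and IL-8 secretion is measured by time-resolved FRET after 1-3 hrs at room temperature.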

The target of assay [3] is Cytochrome P450 3A4 (Homo sapiens) (UniProt P08684). The experiment in a line: qHTS Assay for Activators of Cytochrome P450 3A4 (AID 885). Note: nearly all actives have a fitted effect of over 65% in size. An outline of the steps: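 Luminescent readout of luciferin formed from 25 uM Luciferin-PPXE (KM level) by 20 nM CYP3A4 in 200 mM KPO4, with 60 min NADPH-driven reaction at room temperature after 10 min compound exposure. Ketoconazole (57 uM) defined 100% inhibition.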
Sequence of Cytochrome P450 3A4 (Homo sapiens) (P08684 whole entry, looked up): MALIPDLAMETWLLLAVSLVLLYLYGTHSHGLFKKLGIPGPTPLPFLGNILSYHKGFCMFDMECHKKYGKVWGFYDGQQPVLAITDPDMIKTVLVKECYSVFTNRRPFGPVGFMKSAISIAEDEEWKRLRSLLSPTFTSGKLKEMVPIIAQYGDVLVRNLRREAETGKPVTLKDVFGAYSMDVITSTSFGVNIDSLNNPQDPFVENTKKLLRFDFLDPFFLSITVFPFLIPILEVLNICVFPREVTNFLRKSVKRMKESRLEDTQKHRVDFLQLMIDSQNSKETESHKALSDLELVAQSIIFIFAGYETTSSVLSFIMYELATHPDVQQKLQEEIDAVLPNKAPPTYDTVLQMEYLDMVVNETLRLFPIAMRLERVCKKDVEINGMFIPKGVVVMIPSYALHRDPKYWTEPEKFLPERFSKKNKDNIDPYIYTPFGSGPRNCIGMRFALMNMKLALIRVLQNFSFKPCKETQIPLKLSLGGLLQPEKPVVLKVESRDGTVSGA

The nature of assay [4]: NFAT Signaling Pathway (AID 444; active = well fitted curve in either direction with a large enough effect, not every such curve was filed as active;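 note: carbachol stimulus at about its EC50 of 1 µM final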). Particulars: Jurkat NFAT-bla M1, carbachol, beta-lactamase ratio, 5 h; at 7.69 µM (top of the series) unless noted. An outline of the steps:
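Jurkat cells with NFAT-driven β-lactamase reporter and co-expressed M1 receptor, stimulated with carbachol (final 1 uM, ~EC50), compound titration, 5 h at 37 °C. CCF4 loaded 1 h at RT; 460/530 nm ratio gave %activity and AC50.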

Assay [5] can be described thus: Stat Signaling Pathway (AID 446; active = well fitted curve in either direction with a large enough effect, not every such curve was filed as active;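 note: ME-180 cervical cancer cells given 40 pM IL-6 alongside compound; SIE-controlled beta-lactamase reporter measured as 460/530 nm FRET emission ratio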). Particulars: ME-180 (cervical carcinoma) SIE beta-lactamase reporter, IL-6 stimulated, 5 h; at 7.69 µM (top of the series) unless noted. An outline of the steps:
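FRET read-out (405 nm excitation, 460/530 nm emission) of a beta-lactamase reporter under a STAT-inducible element in ME-180 cervical carcinoma cells. Cells with compound receive 40 pM IL-6 for 5 h. Values are normalised to AC90 stimulation and AC90 JAK-inhibitor controls.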

Assay [6] concerns the target Glucocorticoid receptor (Homo sapiens) (UniProt P04150). The experiment in a line: GR-GFP Redistribution (AID 450;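 active = compounds whose dose series gives a full or clear partial fitted curve of increased nuclear translocation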; note: potency is the fitted concentration of half-maximal effect). The note with it: U2OS GR-GFP nuclear translocation, laser cytometry, 2 h.
The target is the same in assay [7]. The experiment in a line: GR-EFC Redistribution (AID 451; calls by dose curve; note: potency is the fitted concentration of half-maximal effect). The note with it: CHO-K1 GR-EFC translocation, beta-gal luminescence, 2 h. The essentials: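 CHO-K1 cells expressing nuclear EA and GR-ED fragments of b-gal; compounds titrated up to 46 uM final, 2 h at 37 C. GR nuclear translocation read as complemented b-gal luminescence after 1 h RT detection.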
For assay [8], the target named is 3',5'-cyclic-AMP phosphodiesterase 4B (Homo sapiens) (UniProt Q07343). The experiment in a line: qHTS Assay for Inhibitors of PDE-IV (AID 607; active = well fitted activation curve with a large enough effect in the main read-out, with a control signal flat, not every such curve was filed as active). An outline of the steps: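 Cell-based read-out of cAMP via a modified cyclic nucleotide-gated channel and membrane potential dye (535/590 nm) in HEK293 cells expressing PDE4 endogenously. Compounds tested up to 22.9 uM final; 100 uM RO 20-1724 reference.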
Sequence of 3',5'-cyclic-AMP phosphodiesterase 4B (Homo sapiens) (Q07343 whole entry, looked up): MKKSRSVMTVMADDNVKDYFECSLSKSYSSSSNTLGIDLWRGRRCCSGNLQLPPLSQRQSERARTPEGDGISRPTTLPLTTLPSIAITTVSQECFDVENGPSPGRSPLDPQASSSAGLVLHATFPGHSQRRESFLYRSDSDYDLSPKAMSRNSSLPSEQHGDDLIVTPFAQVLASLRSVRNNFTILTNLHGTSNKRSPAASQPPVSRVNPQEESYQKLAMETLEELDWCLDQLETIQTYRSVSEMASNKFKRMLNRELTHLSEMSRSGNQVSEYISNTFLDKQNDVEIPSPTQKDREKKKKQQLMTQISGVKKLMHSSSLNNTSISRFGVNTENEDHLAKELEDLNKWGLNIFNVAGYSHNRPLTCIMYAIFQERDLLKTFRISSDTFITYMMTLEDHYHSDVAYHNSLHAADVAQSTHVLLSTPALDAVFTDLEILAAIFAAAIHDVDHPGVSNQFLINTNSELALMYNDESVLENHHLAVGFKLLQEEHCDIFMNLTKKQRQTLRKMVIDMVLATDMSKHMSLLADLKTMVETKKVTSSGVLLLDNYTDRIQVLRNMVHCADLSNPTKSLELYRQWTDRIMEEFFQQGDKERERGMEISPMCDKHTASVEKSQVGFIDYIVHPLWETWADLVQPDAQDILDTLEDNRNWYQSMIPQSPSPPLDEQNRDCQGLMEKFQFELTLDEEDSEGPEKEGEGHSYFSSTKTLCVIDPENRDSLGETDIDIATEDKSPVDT

For assay [9], the target named is Androgen receptor (Homo sapiens) (UniProt P10275). The experiment in a line: qHTS assay for small molecule agonists of androgen receptor signaling (AID 588515; active = well fitted curve in the direction sought with a large enough effect in the signal ratio, with a control signal flat; the % refers to the signal ratio). Particulars: AR-UAS-bla HEK293, beta-lactamase ratio, agonist 16 h; active compounds read high. An outline of the steps: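 Stimulation of an AR-responsive β-lactamase reporter in GripTite HEK293 cells was measured after 16 h compound exposure at 37 °C, via CCF4 fluorescence after 2 h RT. EC50 from Hill fits, normalized to R1881 at 30 nM.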
Sequence of Androgen receptor (Homo sapiens) (P10275 whole entry, looked up): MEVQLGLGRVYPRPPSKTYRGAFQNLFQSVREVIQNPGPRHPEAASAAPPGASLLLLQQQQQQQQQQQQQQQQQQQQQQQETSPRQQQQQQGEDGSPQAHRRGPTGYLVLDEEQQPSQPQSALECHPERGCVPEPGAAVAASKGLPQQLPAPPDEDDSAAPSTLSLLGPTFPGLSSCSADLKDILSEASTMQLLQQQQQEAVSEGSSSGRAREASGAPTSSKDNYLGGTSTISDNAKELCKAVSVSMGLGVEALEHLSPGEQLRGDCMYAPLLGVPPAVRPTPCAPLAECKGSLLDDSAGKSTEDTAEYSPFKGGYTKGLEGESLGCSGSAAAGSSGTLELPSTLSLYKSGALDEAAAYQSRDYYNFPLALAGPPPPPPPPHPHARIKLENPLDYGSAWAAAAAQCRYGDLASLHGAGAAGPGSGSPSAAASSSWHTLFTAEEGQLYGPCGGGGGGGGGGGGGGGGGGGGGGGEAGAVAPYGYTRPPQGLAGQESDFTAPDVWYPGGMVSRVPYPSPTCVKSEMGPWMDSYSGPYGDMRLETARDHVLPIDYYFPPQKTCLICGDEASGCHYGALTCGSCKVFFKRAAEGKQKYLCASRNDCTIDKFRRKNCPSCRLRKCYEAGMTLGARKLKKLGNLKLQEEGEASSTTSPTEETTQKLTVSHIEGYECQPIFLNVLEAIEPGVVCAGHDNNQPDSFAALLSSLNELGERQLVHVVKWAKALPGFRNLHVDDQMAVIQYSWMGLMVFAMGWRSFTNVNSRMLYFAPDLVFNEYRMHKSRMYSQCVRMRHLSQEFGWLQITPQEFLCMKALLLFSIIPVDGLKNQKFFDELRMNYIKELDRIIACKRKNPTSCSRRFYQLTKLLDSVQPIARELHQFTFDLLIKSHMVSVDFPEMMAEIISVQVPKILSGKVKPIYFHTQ

Assay [10] shares this target. The experiment in a line: qHTS assay for small molecule antagonists of androgen receptor signaling (AID 588516; active = well fitted curve in the direction sought with a large enough effect in the signal ratio, with a control signal flat, not every such curve was filed as active; the % refers to the signal ratio). An outline of the steps:
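Cells were plated and incubated 5 h, compounds added in titration, then R1881 (10 nM final) as agonist. After 16 h at 37 C, CCF4 substrate was loaded for 2 h at room temperature and fluorescence measured.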

A short description of assay [11]: Confirmation and Secondary Assay for Modulators of Hemoglobin Beta Chain Splicing at IVS2 654 locus (AID 910).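 Note: HeLa cells stably carrying EGFP split by mutant beta-globin IVS2-654 intron.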 The essentials:
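HeLa cells stably expressing EGFP interrupted by β-globin IVS2-654 intron, seeded overnight in Opti-MEM/2% FCS, then treated 2 days at 37 °C. Restored splicing read as total peak GFP intensity per well by laser scanning cytometry (488 nm excitation, 500–520 nm emission); 500 nM antisense PNA as control.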

Assay [12] in a line: Confirmation and Secondary Assay for Modulators of Hemoglobin Beta Chain Splicing at IVS2 705 locus (AID 930).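 Note: HeLa cells stably expressing the EGFP-705 splicing reporter; GFP fluorescence per well restored by corrected splicing of the IVS2-705 intron in EGFP.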 The essentials: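 Fluorescence gain (488 nm laser, 500-520 nm PMT) reflects restored correct splicing of a mutant IVS2-705 intron inside EGFP in stably transfected HeLa cells after 2-day compound treatment.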
Assay [13] addresses Ubiquitin carboxyl-terminal hydrolase 1 (Homo sapiens) (UniProt O94782). The experiment in a line: Inhibitors of USP1/UAF1: Pilot qHTS (AID 504865).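 Note: rhodamine fluorescence freed from ubiquitin-rhodamine substrate followed over time; top concentration of the series differs between compounds; nearly all actives have a fitted effect of over 35% in size.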 An outline of the steps: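 In 50mM HEPES pH 7.8 containing 0.5mM EDTA, 1mM TCEP, 0.1 mg/ml BSA and 0.01% Tween-20, 1nM USP1/UAF1 is exposed to compound for 15 min, then Ub-Rho (150nM final) is added and fluorescence is read over time.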

Assay [14] concerns the target ATP-dependent 6-phosphofructokinase (Trypanosoma brucei brucei) (UniProt O15648). The experiment in a line: qHTS Assay to Find Inhibitors of T. brucei phosphofructokinase: hit validation (AID 492961). The essentials: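 Luminescence from ADP-Glo reports ADP generated as T. brucei PFK (1.25 nM) phosphorylates 0.5 mM fructose-6-phosphate using 0.1 mM ATP. Reactions ran 45 min at room temperature, pH 8.0.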

Assay [15] is described as follows: qHTS profiling for inhibitors of Plasmodium falciparum proliferation (AID 504749). Note: nearly all actives have a fitted effect of over 60% in size. The note with it: P. falciparum in erythrocytes, SYBR Green DNA, 72 h, at 28.7 µM (top of the series). The essentials: (§1)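 SYBR Green fluorescence (ex 485 nm, em 535 nm) reports parasite DNA after 72 h compound exposure of infected red cells at 0.3% parasitemia, 2.5% hematocrit; signal normalized to 0.29 uM artemisinin and vehicle wells.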

Assay [16] relates to AS120. Described as above. Particulars: P. falciparum in erythrocytes, SYBR Green DNA, 72 h; series mostly up to 28.7 µM. An outline of the steps: as §1
In assay [17] the test system is ATS189. The description is as above. Particulars: P. falciparum in erythrocytes, SYBR Green DNA, 72 h; series mostly up to 28.7 µM. An outline of the steps:
as §1

Assay [18] deals with CP203. The description is as above. Particulars: P. falciparum in erythrocytes, SYBR Green DNA, 72 h; series mostly up to 28.7 µM. The essentials:
as §1

The test system of assay [19] is CP291. The description is as above. Particulars: P. falciparum in erythrocytes, SYBR Green DNA, 72 h; series mostly up to 28.7 µM. The essentials: as §1
Assay [20] concerns DFO2036. Described as above. The note with it: P. falciparum in erythrocytes, SYBR Green DNA, 72 h; series mostly up to 28.7 µM. An outline of the steps: as §1

Values joined by “and” are separate entries in the source; they are usually repeats but may differ in a detail not shown here. Equal entries are not always repeated. Values without a mark were called inactive. Records with an inconclusive call do not appear. Where a call stands in place of a potency, no number is given. Active and inactive are the calls of the source. Unless noted, calls come from the whole dose curve; as a rule, active = well fitted curve in the direction sought with a large enough effect; inconclusive = small, poorly fitted or top-dose-only effect, or another doubt; inactive = no such curve, though single readings can be large; an effect the other way counts as inactive or inconclusive.

Sequence of Bile acid receptor (Homo sapiens) (Q96RI1 whole entry, looked up): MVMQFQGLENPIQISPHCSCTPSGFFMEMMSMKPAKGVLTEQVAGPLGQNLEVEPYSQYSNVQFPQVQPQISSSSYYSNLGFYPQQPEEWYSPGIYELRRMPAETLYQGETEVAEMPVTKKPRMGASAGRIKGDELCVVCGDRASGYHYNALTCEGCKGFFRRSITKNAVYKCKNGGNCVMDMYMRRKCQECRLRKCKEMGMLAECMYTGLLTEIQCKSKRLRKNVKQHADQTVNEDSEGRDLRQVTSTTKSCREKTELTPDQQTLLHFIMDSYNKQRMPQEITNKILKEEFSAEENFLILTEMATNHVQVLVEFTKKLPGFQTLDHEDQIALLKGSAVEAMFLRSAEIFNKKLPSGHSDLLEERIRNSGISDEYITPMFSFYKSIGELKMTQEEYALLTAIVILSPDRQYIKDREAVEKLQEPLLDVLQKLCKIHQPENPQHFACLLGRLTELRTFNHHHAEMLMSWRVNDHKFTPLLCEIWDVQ
Sequence of Glucocorticoid receptor (Homo sapiens) (P04150 whole entry, looked up, the tested form may be a part): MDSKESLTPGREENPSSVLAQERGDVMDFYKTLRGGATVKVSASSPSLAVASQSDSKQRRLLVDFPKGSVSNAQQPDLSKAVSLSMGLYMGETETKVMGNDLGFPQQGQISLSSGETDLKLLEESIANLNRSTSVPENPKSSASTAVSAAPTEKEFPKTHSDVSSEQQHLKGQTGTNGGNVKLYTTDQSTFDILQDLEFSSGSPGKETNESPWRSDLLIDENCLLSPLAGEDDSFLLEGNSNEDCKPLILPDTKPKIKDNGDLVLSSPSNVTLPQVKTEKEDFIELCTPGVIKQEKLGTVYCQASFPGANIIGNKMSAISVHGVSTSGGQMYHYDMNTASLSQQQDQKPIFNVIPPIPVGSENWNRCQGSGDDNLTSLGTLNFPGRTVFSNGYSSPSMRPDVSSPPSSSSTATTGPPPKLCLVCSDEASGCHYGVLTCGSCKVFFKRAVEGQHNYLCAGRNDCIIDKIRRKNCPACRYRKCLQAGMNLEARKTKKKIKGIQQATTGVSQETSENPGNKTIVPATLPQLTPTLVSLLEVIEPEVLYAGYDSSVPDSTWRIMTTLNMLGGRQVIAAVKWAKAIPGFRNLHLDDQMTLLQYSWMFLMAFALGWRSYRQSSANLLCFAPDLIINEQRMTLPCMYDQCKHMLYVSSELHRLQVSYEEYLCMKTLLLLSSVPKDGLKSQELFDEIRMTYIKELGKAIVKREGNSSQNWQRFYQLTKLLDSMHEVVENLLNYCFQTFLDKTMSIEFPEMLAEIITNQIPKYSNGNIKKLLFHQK
Sequence of Ubiquitin carboxyl-terminal hydrolase 1 (Homo sapiens) (O94782 whole entry, looked up): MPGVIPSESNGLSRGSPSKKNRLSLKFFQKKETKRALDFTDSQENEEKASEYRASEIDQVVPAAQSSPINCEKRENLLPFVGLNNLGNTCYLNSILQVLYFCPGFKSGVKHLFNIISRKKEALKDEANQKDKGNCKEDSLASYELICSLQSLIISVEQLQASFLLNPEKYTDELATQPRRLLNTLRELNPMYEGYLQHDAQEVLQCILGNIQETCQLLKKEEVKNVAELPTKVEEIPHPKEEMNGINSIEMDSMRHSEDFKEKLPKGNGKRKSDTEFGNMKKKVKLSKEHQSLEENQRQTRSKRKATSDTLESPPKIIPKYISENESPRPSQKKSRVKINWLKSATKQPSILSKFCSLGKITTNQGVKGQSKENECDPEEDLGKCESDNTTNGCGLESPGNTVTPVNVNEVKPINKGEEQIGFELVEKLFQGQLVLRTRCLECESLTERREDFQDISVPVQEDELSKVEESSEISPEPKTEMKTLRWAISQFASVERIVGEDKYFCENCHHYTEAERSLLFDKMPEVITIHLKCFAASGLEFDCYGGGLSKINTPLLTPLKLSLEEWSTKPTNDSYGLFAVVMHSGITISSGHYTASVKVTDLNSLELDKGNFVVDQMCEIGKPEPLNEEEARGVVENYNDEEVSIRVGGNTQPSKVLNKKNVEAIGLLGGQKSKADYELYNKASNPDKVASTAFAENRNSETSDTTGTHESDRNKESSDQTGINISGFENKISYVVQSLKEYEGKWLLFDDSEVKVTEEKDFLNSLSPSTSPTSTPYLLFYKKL
Sequence of ATP-dependent 6-phosphofructokinase (Trypanosoma brucei brucei) (O15648 whole entry, looked up): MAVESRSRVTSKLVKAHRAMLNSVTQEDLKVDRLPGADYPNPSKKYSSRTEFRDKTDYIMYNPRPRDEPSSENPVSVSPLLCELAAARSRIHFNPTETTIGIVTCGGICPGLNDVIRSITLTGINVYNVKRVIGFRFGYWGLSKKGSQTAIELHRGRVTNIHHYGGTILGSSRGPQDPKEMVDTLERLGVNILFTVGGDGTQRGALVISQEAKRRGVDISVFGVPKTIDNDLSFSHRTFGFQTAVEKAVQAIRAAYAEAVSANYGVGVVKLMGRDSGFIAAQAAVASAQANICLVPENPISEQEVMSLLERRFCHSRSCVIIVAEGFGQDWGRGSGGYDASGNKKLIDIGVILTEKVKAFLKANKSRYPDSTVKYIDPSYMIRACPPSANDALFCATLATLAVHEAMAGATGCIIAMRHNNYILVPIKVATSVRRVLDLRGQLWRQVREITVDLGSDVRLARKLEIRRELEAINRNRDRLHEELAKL

As to `O=C(O)c1cc(Cl)ccc1Cl`, the call in assay [1] was inactive.
Consider `CC(C)C#N`, for which the Potency result in assay [2] is “inactive”.
`Nc1ccc(Cc2ccc(N)c(Cl)c2)cc1Cl`: the Potency result in [3] was “inactive”.
For the compound `C=CCBr`, the outcome in assay [1] was inactive.
The same measure, in the same setting: next, `Brc1cccc(-c2ccccc2)c1`: “inactive”; `CC(C)(Cl)[N+](=O)[O-]`: “inactive”.
Consider `O=[As](O)(O)c1ccc(Cc2ccc([As](=O)(O)O)cc2)cc1`, for which the activity change, negative = inhibition in [4] was -132% (active). In addition, the activity, negative = inhibition in [5] is -5.31%. Moreover, the Potency in [6] was over 46 µM; in [7], over 9.22 µM. Besides, the outcome in [8] was inactive.
As to `O=C(Cc1ccccc1)OCc1ccccc1`, the compound was classed as inactive in [1]. The Potency result in [2] was “inactive”.
`C1CC2OC2CC1C1CO1` (stereo not given): in assay [1], the compound was classed as inactive. In [2], the Potency entry is “inactive”.
Regarding `CC(C)(OOC(C)(C)c1ccccc1)c1ccccc1`, the activation in [9] is 9.96%. Besides, the result in assay [10] and in [1] was inactive.
With `C=CCc1cc(OC)c2c(c1)OCO2`, the Potency result in assay [3] is “inactive”.
Regarding `ClCCOCOCCCl`, in assay [1], the compound was classed as inactive.
`BrCC(Br)(Br)Br`: in [9], the activation was 1.19%. The Potency in assay [2] is 42.2 µM (active).
Take `COP(=S)(OC)SCn1nnc2ccccc2c1=O`: the Potency result in assay [3] and in [13] was “inactive” throughout. For the same compound, the call in [11] and in assay [12] was inactive. Besides, the activation in [9] is -9.55% and -1.17%.
Take `CN(C)c1ccc(N(C)C)cc1`: the result in assay [1] was inactive.
Take `Oc1cc(Cl)cc(Cl)c1`: in assay [2], the Potency entry is “inactive”.
For `Nc1ccc(Cc2ccc(N)cc2)cc1`, in [3], the Potency entry is “inactive”. Also, the compound was called inactive in assay [1].
Take `O=C(O)CBr`: in [2], the Potency entry was “inactive”.
Take `CCC(Cl)[N+](=O)[O-]` (stereo not given): the call in assay [1] was inactive. Further, in assay [2], the Potency result was “inactive”.
For `Oc1cc(Cl)c(Cl)c(Cl)c1`, the Potency entry in assay [3] is “inactive”.
Regarding `Cc1cccc(N)c1C`, the compound was called inactive in assay [1].
In the case of `O=Cc1ccc2c(c1)OCO2`, the result in assay [1] was inactive. For the same compound, the Potency result in [2] was “inactive”.
As to `C[C@@H]1O[C@@H](O[C@H]2C[C@@H](O)[C@@]3(CO)[C@H]4[C@H](O)C[C@]5(C)[C@@H](C6=CC(=O)OC6)CC[C@]5(O)[C@H]4CC[C@@]3(O)C2)[C@@H](O)[C@H](O)[C@H]1O`, the activity change, negative = inhibition in assay [4] is -104% (active). Besides, the activity, negative = inhibition in assay [5] is -4.36%; in [15] (parasite line A), -4.19%; in [15] (parasite line B), 10.7%. Further, the outcome in assay [8] and in assay [14] was inactive. The Potency result in [13], in [16], in [17], in assay [18], in assay [19] and in [20] was “inactive” each time.
